Assay results reported in PubChem BioAssay.
Active and inactive are the calls of the source.

How the values were obtained:
[1] = small molecules captured by biotinylated probe aFSTL3 – biochemical, small-molecule microarray, fluorescence 635/667, stem cell growth factor project, primary screen (AID 1064); settings: higher = more signal;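 note: measures binding of the biotinylated anti-FSTL3 antibody to printed compounds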
[2] = binders from COS7 lysate, DM2A8 probe, primary screen, torsin A project, cell lysate, small-molecule microarray, fluorescence 635/667 (AID 1065); settings: higher = more signal, COS7 lysate expressing mutant human TOR1A
[3] = small molecules captured by biotinylated probe aFGF2 – biochemical, small-molecule microarray, fluorescence 635/667, stem cell growth factor project, primary screen (AID 1067); settings: higher = more signal;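 note: measures binding of biotinylated aFGF2 protein to printed compounds on slides; z-score merges feature fluorescence and signal-to-noise across triplicate slides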
[4] = small molecules captured by biotinylated probe aFGF10 – biochemical, small-molecule microarray, fluorescence 635/667, stem cell growth factor project, primary screen (AID 1071); settings: higher = more signal;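 note: score merges 667 nm spot intensity and signal to noise from triplicate slides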
[5] = target: Neurogenic locus notch homolog protein 2 (Homo sapiens) (UniProt Q04721); assay: small molecules binding Notch2 protein – biochemical, small-molecule microarray, 635 nm fluorescence, stem cell growth factors, primary screen (AID 1073); settings: higher = more signal
Sequence of Neurogenic locus notch homolog protein 2 (Homo sapiens) (Q04721 whole entry, looked up, canonical isoform): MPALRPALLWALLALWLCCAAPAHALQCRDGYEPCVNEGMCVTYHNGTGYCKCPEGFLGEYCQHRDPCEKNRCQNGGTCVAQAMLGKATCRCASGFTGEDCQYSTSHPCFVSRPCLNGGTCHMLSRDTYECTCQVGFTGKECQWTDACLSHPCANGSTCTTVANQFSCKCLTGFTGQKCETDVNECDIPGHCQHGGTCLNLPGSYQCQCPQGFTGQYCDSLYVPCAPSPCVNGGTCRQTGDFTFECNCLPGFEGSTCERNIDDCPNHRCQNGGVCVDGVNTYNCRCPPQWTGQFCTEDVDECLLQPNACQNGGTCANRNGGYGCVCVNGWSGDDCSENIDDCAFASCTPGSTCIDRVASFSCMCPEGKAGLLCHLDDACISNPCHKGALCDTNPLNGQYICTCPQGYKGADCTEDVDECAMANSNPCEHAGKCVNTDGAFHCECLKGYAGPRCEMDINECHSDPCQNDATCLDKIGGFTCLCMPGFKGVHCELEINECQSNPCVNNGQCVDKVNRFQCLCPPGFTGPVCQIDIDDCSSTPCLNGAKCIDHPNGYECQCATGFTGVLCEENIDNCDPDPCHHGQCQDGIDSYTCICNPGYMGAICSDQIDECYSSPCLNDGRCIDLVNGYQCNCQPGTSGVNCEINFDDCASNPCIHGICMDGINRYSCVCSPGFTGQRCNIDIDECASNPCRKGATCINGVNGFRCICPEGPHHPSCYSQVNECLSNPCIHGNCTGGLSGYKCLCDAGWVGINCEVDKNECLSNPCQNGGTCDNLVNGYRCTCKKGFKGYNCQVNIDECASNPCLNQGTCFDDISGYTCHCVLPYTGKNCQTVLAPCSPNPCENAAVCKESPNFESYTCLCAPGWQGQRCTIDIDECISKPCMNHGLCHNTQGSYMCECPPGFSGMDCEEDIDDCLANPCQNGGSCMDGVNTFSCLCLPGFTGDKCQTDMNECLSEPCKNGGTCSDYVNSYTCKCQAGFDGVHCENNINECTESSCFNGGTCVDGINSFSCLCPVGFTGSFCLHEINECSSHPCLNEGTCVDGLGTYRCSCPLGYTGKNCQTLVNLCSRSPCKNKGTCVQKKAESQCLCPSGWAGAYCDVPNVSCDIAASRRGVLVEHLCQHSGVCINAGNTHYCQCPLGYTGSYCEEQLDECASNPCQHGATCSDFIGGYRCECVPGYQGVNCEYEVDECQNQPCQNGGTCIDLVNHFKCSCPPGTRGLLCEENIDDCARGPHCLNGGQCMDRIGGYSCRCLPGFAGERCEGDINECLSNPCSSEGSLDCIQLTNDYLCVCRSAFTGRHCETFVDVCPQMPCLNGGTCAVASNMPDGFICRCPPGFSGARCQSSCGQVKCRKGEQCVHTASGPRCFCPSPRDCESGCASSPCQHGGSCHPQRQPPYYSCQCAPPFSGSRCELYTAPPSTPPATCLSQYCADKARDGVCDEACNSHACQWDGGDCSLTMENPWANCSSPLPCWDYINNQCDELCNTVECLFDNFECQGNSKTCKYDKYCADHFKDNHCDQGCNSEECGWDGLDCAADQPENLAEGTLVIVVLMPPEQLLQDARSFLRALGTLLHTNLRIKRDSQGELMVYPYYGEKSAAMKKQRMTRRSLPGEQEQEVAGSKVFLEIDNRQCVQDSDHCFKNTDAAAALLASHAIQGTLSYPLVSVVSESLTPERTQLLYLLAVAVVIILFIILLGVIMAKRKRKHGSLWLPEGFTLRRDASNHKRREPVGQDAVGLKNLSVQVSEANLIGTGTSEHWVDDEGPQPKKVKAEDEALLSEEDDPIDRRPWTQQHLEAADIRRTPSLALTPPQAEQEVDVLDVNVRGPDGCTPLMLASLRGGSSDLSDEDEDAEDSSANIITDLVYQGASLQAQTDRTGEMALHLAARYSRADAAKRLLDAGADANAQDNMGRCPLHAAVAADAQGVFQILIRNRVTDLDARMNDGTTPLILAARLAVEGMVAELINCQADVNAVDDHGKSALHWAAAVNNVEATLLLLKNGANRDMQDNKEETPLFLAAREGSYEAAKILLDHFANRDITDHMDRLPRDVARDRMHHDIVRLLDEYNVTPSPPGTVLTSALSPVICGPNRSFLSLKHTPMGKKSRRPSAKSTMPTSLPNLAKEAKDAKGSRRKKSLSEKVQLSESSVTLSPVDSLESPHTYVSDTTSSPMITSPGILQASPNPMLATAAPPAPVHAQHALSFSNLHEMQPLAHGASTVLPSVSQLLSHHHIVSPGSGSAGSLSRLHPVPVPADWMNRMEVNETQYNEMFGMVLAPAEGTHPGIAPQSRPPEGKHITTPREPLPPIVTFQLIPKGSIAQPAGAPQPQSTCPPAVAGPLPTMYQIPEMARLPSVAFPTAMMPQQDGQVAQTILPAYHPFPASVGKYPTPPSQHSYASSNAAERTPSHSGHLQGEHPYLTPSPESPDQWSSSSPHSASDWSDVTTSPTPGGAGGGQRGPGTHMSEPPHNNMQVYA

[6] = target: Pro-neuregulin-1, membrane-bound isoform (Homo sapiens) (UniProt Q02297); assay: small molecules binding neuregulin-1 protein – biochemical, small-molecule microarray, fluorescence 635/667, psychiatric disease protein project, primary screen (AID 1075); settings: NRG1 binding, 635 nm fluorescence, higher = more signal;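 note: score combines 667 nm spot fluorescence with signal to noise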
Sequence of Pro-neuregulin-1, membrane-bound isoform (Homo sapiens) (Q02297 whole entry, looked up, the tested form may be a part, canonical isoform): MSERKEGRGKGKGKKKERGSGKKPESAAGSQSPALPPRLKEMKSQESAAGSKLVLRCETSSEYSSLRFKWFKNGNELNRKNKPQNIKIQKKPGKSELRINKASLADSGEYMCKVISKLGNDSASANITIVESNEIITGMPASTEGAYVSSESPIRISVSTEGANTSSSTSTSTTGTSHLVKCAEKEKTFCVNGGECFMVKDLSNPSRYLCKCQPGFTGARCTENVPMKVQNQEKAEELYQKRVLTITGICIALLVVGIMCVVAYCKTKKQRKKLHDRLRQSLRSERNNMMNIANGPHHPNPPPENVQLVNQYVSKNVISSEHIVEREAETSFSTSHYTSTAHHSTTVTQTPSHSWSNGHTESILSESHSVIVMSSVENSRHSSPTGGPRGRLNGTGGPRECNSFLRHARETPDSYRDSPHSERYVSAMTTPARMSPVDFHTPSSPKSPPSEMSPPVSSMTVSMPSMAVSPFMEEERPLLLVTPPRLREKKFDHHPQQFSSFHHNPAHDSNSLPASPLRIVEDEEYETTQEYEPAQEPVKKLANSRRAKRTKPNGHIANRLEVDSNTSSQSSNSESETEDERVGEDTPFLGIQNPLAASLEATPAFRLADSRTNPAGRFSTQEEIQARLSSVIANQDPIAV

[7] = test system: Neuregulin-1 EGF-like domain; assay: small molecules binding NRG1 EGF domain – biochemical, small-molecule microarray, 635 nm fluorescence, primary screen (AID 1081); settings: higher = more signal;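 note: binding of the protein to compounds printed on small-molecule microarray slides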
[8] = FRG1 expression reporter modulators in myotubes – cell-based, C2C12 myotubes, firefly/Renilla luciferase, luminescence, FRG1 inhibition for FSHD, primary screen (AID 1084); settings: FRG1 promoter luciferase, higher = more signal, called active from +8 up or from −8 down
[9] = small molecules captured by biotinylated probe aFST – biochemical, small-molecule microarray, fluorescence 635/667, stem cell growth factor project, primary screen (AID 1086); settings: higher = more signal;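 note: score merges 667 nm fluorescence with signal-to-noise of each printed compound spot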
[10] = binders of probe aHhip on microarray, primary screen, stem cell growth factor project, biochemical, small-molecule microarray, fluorescence 635/667 (AID 1087); settings: higher = more signal;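 note: score merges spot fluorescence at 667nm with spot signal to noise ratio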

Compound | composite z-score [1] | composite z-score [2] | composite z-score [3] | composite z-score [4] | composite z-score [5] | composite z-score [6] | composite z-score [7] | z-score [8] | composite z-score [9] | composite z-score [10]
CCOC(=O)[C@H]1C/C=C/C[C@H](C(=O)OCC)C(=O)O[C@H]2[C@@H](OC)O[C@H](CO)[C@@H](OC(=O)c3c(OC)cccc3OC)[C@@H]2OC1=O | 1.03 | 0.321 | -0.0275 | 0.259 | 0.297 | 1.12 | 1.02 | 0.418 (inactive) | 0.951 | 1.32
CC(=O)NCCCC[C@@H]1NC(=O)[C@@H]2C[C@H](C(=O)NCCCCCNC(=O)CS)[C@H](c3cccc(OCCO)c3)N2C1=O | -0.525 | -0.047 | -0.211 | 0.37 | 0.121 | -0.122 | 0.709 | 0.618 (inactive) | -0.195 | -0.212
COCCOC(=O)N1C(=O)[C@@]2(c3cc(C#CCC(C(=O)OC)C(=O)OC)ccc31)[C@H](C(=O)N1CCN(c3ncccn3)CC1)[C@H]1C(=O)O[C@H](c3ccccc3)[C@H](c3ccccc3)N1[C@@H]2c1ccccc1OCCO | -0.486 | 0.51 | 0.0247 | 0.86 | 1.32 | 0.841 | 1.27 | 0.131 (inactive) | 0.495 | -0.0346
CC(C)(C)OC(=O)CC[C@]1(C(=O)N2CCOCC2)N=C(c2ccc(OCCCO)cc2)O[C@H]1c1ccccc1N=[N+]=[N-] | 0.594 | 0.838 | 0.0376 | 0.402 | 1.48 | 1.63 | 1.28 | 1.71 (inactive) | 1.06 | 0.0515
COCCOC(=O)N1C(=O)[C@@]2(c3ccccc31)[C@H](C(=O)N1CCc3cc(OC)c(OC)cc3C1)[C@H]1C(=O)O[C@H](c3ccccc3)[C@H](c3ccccc3)N1[C@@H]2c1ccc(OCCO)cc1 | 0.249 | 0.977 | -0.279 | 0.509 | 0.832 | 0.0602 | 1.21 | -1.98 (inactive) | 0.412 | -0.0085
C=CCNC(=O)[C@@H]1[C@H]2C(=O)O[C@H](c3ccccc3)[C@H](c3ccccc3)N2[C@H](c2ccccc2OCCO)[C@@]12C(=O)N(C(=O)OCCOC)c1ccccc12 | 0.599 | 0.603 | -0.107 | 0.73 | 1.32 | 0.848 | 1.29 | -0.0386 (inactive) | 0.562 | 0.621
C=CCOC(=O)[C@H]1[C@@H]2C(=O)O[C@@H](c3ccccc3)[C@@H](c3ccccc3)N2[C@@H](c2ccc(OCCOC(=O)[C@H]3C[C@H]4C(=O)N[C@@H](CCCCNC(C)=O)C(=O)N4[C@H]3c3cccc(OCCO)c3)cc2)[C@]12C(=O)Nc1ccccc12 | -0.0212 | 1 | -0.0723 | 0.732 | 0.279 | 0.786 | 1.11 | 1.12 (inactive) | -0.047 | -0.0994
COC(=O)C(CC#Cc1ccc2c(c1)[C@]1(C(=O)N2)[C@H](c2ccc(OCCO)cc2)N2[C@H](c3ccccc3)[C@H](c3ccccc3)OC(=O)[C@H]2[C@@H]1C(=O)Nc1nc2ccccc2s1)C(=O)OC | -0.319 | -0.164 | 0.0519 | 0.465 | 1.03 | 1.36 | 1.19 | 2.62 (inactive) | 0.582 | 0.0156
